PGC1a acetyl inh: PGC1a acetylation modulation, inhibitor mode. U2OS PGC1a acetylation, AlphaScreen anti-acetyl-lysine; with virally co-expressed GCN5 acetyltransferase. 350,000 tested, 0.17% active. inhibition, % at 15.6 µM;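 active means every replicate shows inhibition of at least 40%; inconclusive means mean inhibition at least 40% but some replicate below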
PAX8 reporter: inhibitors of PAX8 transcriptional activity in RMG-I cells; RMG-I TPO-luciferase reporter, SteadyGlo, 24 h; inhibition, % at 12.6 µM; AID 652154; 360,000 tested, 1.2% active;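 active means mean replicate inhibition at least 60% with every replicate also reaching 60%; inconclusive means only one of the two criteria is met; inactive means mean below 60% and not all replicates reaching 60%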;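 further: luciferase light reporting Pax8 driven TPO promoter activity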
GSIS activator: primary screen for activators of insulin secretion dependent on glucose, INS-1E cells, GLuc reporter luminescence | 370,000 tested, 0.61% active | INS-1E GLuc reporter insulin secretion, 2-3 h | activation, % at 16.6 µM;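 active means lowest replicate activation of at least 40%, so every replicate reaches that level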
Env fusion inh: inhibitors of HIV Env-mediated cell fusion. inhibition, % at 12.3 µM. 360,000 tested, 1.1% active. HeLa-JRFL Env/CEM21 cell fusion, luciferase;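 active means mean replicate inhibition score of at least 50 and every replicate individually at or above 50; inconclusive means only one of the two criteria met; inactive means mean below 50 and not all replicates reaching 50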
F508del corr: correctors of CFTR F508del function in bronchial epithelial cells | CFBE cells, YFP halide quenching; stimulated with forskolin plus potentiator P3; % fluorescence drop versus neutral controls | activity (quench increase), % at 7.58 µM | 350,000 tested, 0.36% active;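 active means mean added fluorescence quench of at least 8% versus neutral control, with both replicates also reaching 8%; inconclusive means only one of the mean or replicate conditions met; inactive means mean below 8% and not both replicates reaching 8%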;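 further: cells transiently co-express mutant CFTR-F508del with the halide-sensitive YFP; corrector assay measuring rescue of mutant channel to the surface after 24 h compound exposure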
EWS-Fli block: EWS/Fli transcriptional activity inhibition. A673 NR0B1-luciferase reporter, viability-normalised. inhibition, % at 12.6 µM. 350,000 tested, 0.67% active;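 active means mean inhibition of at least 50% after viability correction, with every replicate also passing that limit; inconclusive means mean reaches 50% but only one of two replicates passes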;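 further: firefly luciferase signal divided by Alamar Blue viability fluorescence both relative to DMSO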
DNA binding: DNA binding small molecules | shares compounds with EWS-Fli block | salmon sperm DNA acridine orange fluorescence polarization | AC35, µM (top dose mostly 68 µM) | 640 tested, 2% active | AID 720586;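 active means fitted curve reaches a 35% signal fall AC35 below twice the sample's top valid tested dose, actives reach about 48 µM in these data; inactive means the rest, including activity in the rising direction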;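 further: lower polarization ratio signals compound binding to DNA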
C2C12 COX5a inh: C2C12 myotube COX5a expression inhibition; shares compounds with PGC1a acetyl inh; C2C12 myotubes PGC-1a adenovirus, COX5a qPCR; maximal activity, %; 45 tested, under 10 active; AID 743461;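 active means fitted dose curve reaching 40% activity at or below the highest valid dose tested; inconclusive means flat fit between 30% and 70%, or an unusable fit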
AID743468: change in PGC-1a target gene PDK4 expression, dose response, C2C12 myotubes, RT-qPCR, cherry-pick | shares compounds with PGC1a acetyl inh | PGC-1a adenovirus, PDK4 mRNA qPCR | PDK4 expression increase, % at 19.5 µM | 45 tested, under 10 active;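 active means fitted curve reaching a 40% PDK4 expression rise at or below the top valid tested dose; inconclusive means no clear call, values can overlap the other calls; inactive means the rest, including shifts the wrong way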
Hits are given with their value; – = inactive; ? = inconclusive; · = not tested or not shown; ! = not active in a repeat; [ ] = remark or other dose. Compounds with a hit are over-represented: about 2.7% of the library has one in this group of screens.

SMILES	PGC1a acetyl inh	PAX8 reporter	GSIS activator	Env fusion inh	F508del corr	EWS-Fli block	C2C12 COX5a inh	AID743468	others
N#Cc1cc(Oc2cccc3cccnc23)c(-n2nnc3ccccc32)cc1C#N	–	·	–	·	–	–	–	–
CCN(CC(=O)NCc1ccc(Cl)cc1)C(=O)CSCC(=O)Nc1ccc(C)cc1	–	–	–	–	–	–	–	–
Cc1ccc(NC(=O)CN2C(=O)N/C(=C/c3ccc(C)o3)C2=O)cc1	–	·	·	·	·	·	·	·
CN1CCN(C(=O)C[C@@H]2CC[C@@H]3[C@H](COC[C@@H](O)CN3C(=O)C3CC3)O2)CC1	–	–	–	·	–	–	·	·
CCCC#Cc1ccc2c(c1)O[C@@H](CN(C)C(=O)C1CCCCC1)[C@@H](C)CN([C@@H](C)CO)S2(=O)=O	–	·	–	–	–	–	·	·
O=C(NCCc1ccccc1)c1ccccc1NC(=O)C1CCCO1 (stereo unspecified)	·	–	–	–	–	71.3	·	·	DNA binding=–
Cc1ccc(Cn2ncc(Cl)c(Cl)c2=O)cc1	–	–	–	–	·	·	–	–
Cc1ccc(S(=O)(=O)Nc2ccc3c(c2)C(=O)N([C@@H](C)CO)C[C@H](C)[C@@H](CN(C)S(=O)(=O)c2cccs2)OCCCC[C@H](C)O3)cc1	–	–	–	–	–	–	·	·
C[C@H](CO)N1C[C@H](C)[C@H](CN(C)Cc2ccc(Oc3ccccc3)cc2)Oc2ccc(NC(=O)Cn3cnnn3)cc2CC1=O	–	–	–	–	–	54.5	·	·	DNA binding=–
O=C1Nc2ccccc2C1=Nc1ccc(Br)cc1	–	–	–	–	–	55.1	·	·	DNA binding=–
Cc1ccc(S(=O)(=O)N(C)C[C@@H]2Oc3cc(C#Cc4ccncc4)ccc3S(=O)(=O)N([C@@H](C)CO)C[C@H]2C)cc1	60	83	·	·	–	53	–	–	DNA binding=–
COc1ccccc1CNCc1ccc2c(c1)OCO2	·	–	–	–	–	–	·	·
C[C@@H]1CN([C@@H](C)CO)C(=O)c2c(c3ccccc3n2C)-c2ccccc2CO[C@H]1CN(C)CC1CCCCC1	·	·	–	·	·	·	·	·
CNC[C@@H]1Oc2ncc(-c3ccc(OC)cc3)cc2C(=O)N([C@H](C)CO)C[C@@H]1C	–	–	–	–	–	–	·	·
C[C@@H]1CN([C@@H](C)CO)S(=O)(=O)c2ccc(C#CC(C)(C)O)cc2O[C@H]1CN(C)Cc1ccccc1	–	·	–	–	–	–	·	·
COCCSc1ccccc1C(=O)Nc1cc(C)on1	?	·	–	·	–	–	–	–
NS(=O)(=O)c1ccc(CNc2ncnc3sccc23)cc1	–	–	–	–	–	–	·	·
COc1ccccc1C#Cc1ccc([C@H]2[C@H](C#N)N(C(=O)C3CCCC3)[C@H]2CO)cc1	65	107	–	74[16.7 µM]	–	–	–	–
COc1ccc(C(=O)Nc2cccc(NC(=O)c3ccc(OC)c(OC)c3)n2)cc1OC	61	–	–	–	–	–	–	44
Cc1ccc(S(=O)(=O)Nc2ccc3c(c2)C(=O)N([C@@H](C)CO)C[C@H](C)[C@@H](CN(C)Cc2ccc(C(F)(F)F)cc2)OCCCC[C@@H](C)O3)cc1	–	97	–	–	–	55	·	·	DNA binding=–
Cc1ccccc1-n1nnnc1Sc1nnnn1-c1ccccc1	?	·	·	·	·	·	–	–
CCOC(=O)c1ccc(N2N=C(C)/C(=C/C=C/c3ccco3)C2=O)cc1	–	–	·	–	·	·	·	·
C[C@@H]1CN([C@H](C)CO)C(=O)c2cc(-c3ccccc3F)cnc2O[C@H]1CN(C)C(=O)C1CCC1	–	·	–	–	–	–	·	·
C#CCN(C[C@@H]1[C@@H](OC(=O)NCCCCCC)[C@@H](OC(=O)NCCCCCC)Cn2c(=O)ccc(=O)n21)S(=O)(=O)c1ccc(C)cc1	92	113	–	–	–	67	–	88
COc1ccccc1CNC(=O)C[C@@H]1CC[C@@H]2[C@H](COC[C@H](O)CN2Cc2cccc(-c3ccncc3)c2)O1	–	–	–	–	–	–	·	·
SMILES	PGC1a acetyl inh	PAX8 reporter	GSIS activator	Env fusion inh	F508del corr	EWS-Fli block	C2C12 COX5a inh	AID743468	others
COc1ccc(S(=O)(=O)N[C@H]2CC[C@@H](CCn3cc(-c4ccccc4F)nn3)O[C@H]2CO)cc1	–	–	–	–	–	–	·	·
O=C(Cc1ccccc1)N1CC(=O)N2[C@H](CO)[C@@H](c3ccc(-c4ccc(F)cc4)cc3)[C@@H]2C1	–	–	–	·	–	–	·	·
CCN1CCN(Cc2ccc(NC(=O)c3ccc(C)c(NC(=O)c4c[nH]c5cc(C(F)(F)F)ccc5c4=O)c3)cc2C(F)(F)F)CC1	78!	80	–	106!	–	63!	–	–
Cc1ccc(NC(=O)c2ccc(S(=O)(=O)N3CCCCCC3)cc2)nc1	–	–	–	–	–	–	·	·
C[C@H](CO)N1C[C@H](C)[C@@H](CN(C)C)Oc2c(NC(=O)Cc3cn(C)c4ccccc34)cccc2C1=O	·	·	–	·	·	·	·	·
COc1cc2c(OC(C)=O)c3c(c(-c4ccc5c(c4)OCO5)c2cc1OC)C(=O)OC3	–	·	·	·	–	65	·	·	DNA binding=–
CCCNC(=O)C[C@@H]1CC[C@H]2[C@@H](COc3ccc(NC(=O)c4cccc(OC)c4)cc3C(=O)N2C)O1	–	–	–	–	–	–	·	·
Cc1ccc(S(=O)(=O)N(C)C[C@@H]2Oc3cc(C#Cc4ccncc4)ccc3S(=O)(=O)N([C@H](C)CO)C[C@H]2C)cc1	?	106	–	·	–	–	–	–
O=C(N/N=C/c1cccs1)c1n[nH]c2c1CCCC2	–	64.6	–	–	–	51.9	·	·	DNA binding=–
COc1ccc(-n2c(CNc3ccc(C)cc3)nnc2SCc2ccccc2)cc1	–	–	–	–	·	·	·	·
OC(c1cc(C(F)(F)F)nc2c(C(F)(F)F)cccc12)C1CCCCN1 (stereo unspecified)	–	–	·	–	–	59	–	–
COc1ccc2c3c([nH]c2c1)[C@H](CO)N(S(=O)(=O)c1ccccc1)CC31CCN(C)CC1	·	·	–	–	–	–	·	·
CCc1cc2c(=O)c(-c3nc4ccccc4n3C)c(C)oc2c(CN2CCN(CCO)CC2)c1O	–	·	–	·	–	–	·	·
Cc1noc(C)c1NC(=O)Nc1cccc2c1O[C@@H](CN(C)C(=O)NC(C)C)[C@@H](C)CN([C@@H](C)CO)C2=O	–	–	–	–	–	–	·	·
O=C(Cc1ccncc1)NCC[C@H]1CC[C@H](NC(=O)Nc2ccc(Cl)cc2)[C@@H](CO)O1	–	–	–	–	–	–	·	·
